Rows were chosen to be rich in hits. Some 6.1% of all compounds tested hit in one or more screens of this group.
D1 antagonist – Antagonist of Human D 1 Dopamine Receptor: qHTS. D(1A) dopamine receptor (Homo sapiens), P21728. HEK293 TREx D1 cells, calcium flux, dopamine EC80; stronger effect = lower value. activity change, negative = inhibition, % at 10 µM. 360,000 compounds, 3.2% hits; in the data active means activity change below about -30%; further: on the % scale 0 is the no-effect control and ±100 the full control effect
Target sequence (P21728 whole entry, looked up): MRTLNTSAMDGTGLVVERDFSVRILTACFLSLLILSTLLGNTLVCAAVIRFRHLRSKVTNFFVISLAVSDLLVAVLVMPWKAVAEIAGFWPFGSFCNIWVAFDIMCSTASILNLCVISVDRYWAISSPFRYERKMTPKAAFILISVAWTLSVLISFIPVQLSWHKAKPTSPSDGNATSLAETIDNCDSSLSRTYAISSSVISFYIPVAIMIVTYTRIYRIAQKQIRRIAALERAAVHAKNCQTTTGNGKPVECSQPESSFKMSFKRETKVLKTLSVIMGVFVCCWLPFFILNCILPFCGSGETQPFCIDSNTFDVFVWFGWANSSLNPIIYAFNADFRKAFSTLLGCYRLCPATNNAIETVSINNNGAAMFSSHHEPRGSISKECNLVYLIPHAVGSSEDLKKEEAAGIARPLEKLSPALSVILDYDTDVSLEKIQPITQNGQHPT
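Tetracycline-induced HEK293 Trex D1 cells, force-coupled to calcium, dye-loaded; compounds added and read 180 s, then EC80 dopamine added and calcium flux tracked kinetically another 180 s.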
D3 ag – qHTS of D3 Dopamine Receptor Agonist: qHTS | D(3) dopamine receptor (Homo sapiens), P35462 | max activation, % | D3R DiscoveRx beta-arrestin cells, luminescence, 90 min | 410,000 compounds, 0.58% hits; in the data active means max activation above about 30%; further: 0% is about no effect
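Agonist-mode cell screen: cells plated at 1500/well and incubated overnight at 37 °C, then exposed to library compounds for 90 min at 37 °C. Detection reagent was added for 30–60 min at room temperature, and luminescence was read.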
D1 PAM – Potentiators of Human D1 Dopamine Receptor: qHTS; D(1A) dopamine receptor (Homo sapiens), P21728; HEK293 TREx D1 cells, calcium flux, dopamine EC20 potentiation; potentiation, % at 10 µM; 360,000 compounds, 0.036% hits; AID 504651, 2011; in the data active means potentiation above about 30%; further: 0% is about no effect
D1 agonist – Allosteric Agonists of the Human D1 Dopamine Receptor: qHTS; D(1A) dopamine receptor (Homo sapiens), P21728; HEK293 T-REx D1 cells, calcium flux, agonist mode; activation, % at 2 µM; 360,000 compounds, 1% hits; in the data active means activation above about 30%; further: 0% is about no effect
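Agonism was scored from calcium flux recorded over 180 s (1 read/s) after pintool compound addition, following a 10-cycle baseline. Cells were inducible force-coupled HEK293 TREx D1, plated overnight at 30 C and loaded with no-wash calcium dye.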
DRD3 antagonist – qHTS of D3 Dopamine Receptor Antagonist: qHTS. D(3) dopamine receptor (Homo sapiens), P35462. D3R cells, DiscoveRx beta-arrestin luminescence, antagonist mode; stronger effect = lower value. max response, negative = inhibition, %. 360,000 compounds, 2.5% hits. AID 652054, 2013; in the data active means max response below about -50%; further: on the % scale 0 is the no-effect control and ±100 the full control effect
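Cells expressing the human receptor were seeded at 1500 cells/well, incubated overnight at 37 degrees C in 5% CO2, then exposed to library compounds with dopamine controls for 90 minutes at 37 degrees C before luminescent detection.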
An asterisk follows results filed as active; ? = inconclusive; . = no result given.

SMILES | D1 antagonist | D3 ag | D1 PAM | D1 agonist | DRD3 antagonist
CN(C)CC/C=C1\c2ccccc2Sc2cc(F)c(Cl)cc21 | . | -42 | . | . | -81*
CC(C)(C)OC(=O)Cc1nnc(CNC(=O)c2ccccc2)s1 | -6 | . | 0 | 2 | .
COc1ccc(Cc2c(C(C)(C)C)nc3cc(C)c(Br)c(C)n23)c(C)c1 | . | 8 | . | . | 38
c1ccc(OCCOCCN2CCc3ccccc3C2)cc1 | 24 | -18 | -9 | 4 | -111*
CCCCN1C(=N)N([C@@H](CCC)CN2CCC[C@H]2CN2C(N)=NC[C@@H]2Cc2ccccc2)C[C@H]1Cc1ccccc1 | . | -48 | . | . | -79*
CN(C)c1ccc(/C=c2\sc3nc(-c4ccccc4)nn3c2=O)cc1 | -57* | . | -9 | 6 | .
Cn1nnnc1SCCNCc1ccc(OCc2ccccc2)cc1 | 2 | -12 | -1 | 11 | .
CCOC(=O)c1oc2ccc(CNC(C)(C)C)c(Cl)c2c1C | -52* | -26 | -14 | 1 | ?
C=CCNCCOc1cccc(Br)c1 | -30 | -22 | -3 | 13 | -76*
CC(C)C(=O)OCCN=C1NS(=O)(=O)c2ccccc21 | -36* | -5 | -6 | 3 | 6
c1ccc(CN2CCN(C(c3ccccc3)c3ccccc3)CC2)cc1 | 5 | -11 | -6 | 4 | -70*
Cc1ccc(CN(Cc2ccco2)C(=S)NCC(=O)NCc2cccnc2)cc1 | 8 | 3 | 8 | -1 | -3
Cc1cc(C)c(NC(=O)CSc2nc3ccccc3nc2N2CCCCC2)c(C)c1 | 15 | -5 | 7 | 1 | .
CNC(=O)C1CC(=O)N(Cc2ccc3c(c2)OCO3)C(=Nc2ccc(OC)cc2)S1 (configuration not stated) | -30* | -2 | -6 | 10 | -4
CC(C)(C)NC(=O)CN(C(=O)CCN1CCCc2ccccc21)C(C)(C)C | 4 | 5 | -1 | 1 | 18
O=C1c2cccnc2C(=O)N1Cc1ccco1 | -2 | -1 | 2 | 1 | 10
COc1ccc(-c2nc(SCC(=O)Nc3ccccc3)c(-c3ccc(F)cc3)[nH]2)cc1OC | -47* | -23 | -5 | 0 | .
COC(=O)CN1C(c2ccc(OC)cc2)=Nc2ccc(Cl)cc2C1c1ccccc1 (configuration not stated) | -18 | -16 | -2 | 3 | -60*
Cc1ccc(C(=O)/C=C\C(=O)c2ccc(C)cc2)cc1 | -38* | -4 | -10 | 2 | 1
O=C(NCc1ccc(Cl)cc1Cl)C1CC(=O)N(Cc2ccccc2)C1 (configuration not stated) | -31* | 0 | -2 | -2 | -2
CN(C)CCCN(C(=O)c1cccs1)c1nc(-c2ccccc2)cs1 | 4 | -37 | -20 | 8 | -53*
Cc1cccc(C)c1N(CCCc1cccnc1)C(=O)C(C)N (configuration not stated) | . | 4 | . | . | .
COCCCNc1nc2c(-c3cccc(Br)c3)nnn2c2ccccc12 | -12 | -5 | 0 | 2 | .
Cc1cc(NC(=O)CCN2CCC(C(N)=O)CC2)ccc1Br | -4 | -5 | -2 | 4 | -21
COc1cccc(C(=O)N(Cc2cccnc2)c2nc3c(OC)ccc(C)c3s2)c1OC | . | 16 | -2 | 4 | .
SMILES | D1 antagonist | D3 ag | D1 PAM | D1 agonist | DRD3 antagonist
C=CCc1ccccc1OCCn1ccnc1 | -6 | 6 | -1 | 0 | -52*
COc1ccccc1N1CCN(C(=O)c2oc3ccccc3c2N)CC1 | 2 | -4 | -4 | -1 | .
Cc1cc(OCC(O)CN2CCN(c3cccc(Cl)c3)CC2)ccc1Cl (configuration not stated) | -12 | -6 | 0 | 4 | .
O=C(CSc1nc2ccccc2c2nc(-c3ccccc3)nn12)Nc1ccc(F)cc1 | -1 | 3 | 2 | 5 | .
COc1ccc(C(=O)NNC(=O)C(=O)NC2CCCCC2)cc1 | -46* | 3 | -7 | 4 | -6
C/C(=C\c1ccccc1)CN1CCN(c2ccccc2F)CC1 | -22 | -29 | -12 | 1 | -82*
N=C1SC(CC(=O)Nc2ccccc2[N+](=O)[O-])C(=O)N1c1ccccc1 (configuration not stated) | 8 | -15 | -9 | 1 | -62*
Oc1ccc(CNc2ccc(C(F)(F)F)cc2Cl)c2cccnc12 | 2 | . | 1 | 8 | .
O=C(CCCOc1ccccc1)N1CCN(S(=O)(=O)c2ccccc2)CC1 | 12 | 6 | -6 | 3 | -28
CCOC(=O)c1c(NC(=O)c2cc(-c3cccc(Cl)c3)on2)sc(C(C)=O)c1C | -8 | -6 | 0 | 1 | .
O=C1/C(=C/C=C/c2ccco2)SC(=S)N1c1ccc(O)cc1 | 8 | 0 | -4 | 6 | -26
Cc1ccc(NC(=O)C2CCN(C(=O)OC(C)(C)C)CC2)cc1S(=O)(=O)N1CCCCC1 | -38* | -13 | 1 | 0 | 14
Cn1c(=O)oc2cc(S(=O)(=O)N3CCCC(C(=O)NC4CCCc5ccccc54)C3)ccc21 (configuration not stated) | -13 | 0 | -6 | 4 | -22
O=C(O)CC1S/C(=N/N=C/c2ccc(-c3ccc(Cl)cc3[N+](=O)[O-])o2)NC1=O (configuration not stated) | 5 | -7 | -7 | 1 | -77*
O=C(Nc1ccccc1F)c1nc(S(=O)(=O)Cc2ccccc2F)ncc1Cl | -45* | 0 | -4 | 1 | .
Cc1ccc(NC(=S)NC(=O)c2ccc(F)cc2)cc1S(=O)(=O)Nc1cccc(Cl)c1 | 5 | -19 | -8 | 14 | -60*
CC(=O)c1ccc(NC(=O)c2cccc(N3C(=O)c4ccccc4C3=O)c2)cc1 | -31* | -6 | 0 | 2 | 0
COc1cccc(-c2csc(-c3c(N)c(C(=O)c4ccccc4)n4ccccc34)n2)c1 | -7 | -14 | -2 | 9 | .
COc1ccc(C(=O)NCC(c2ccc3c(c2)OCO3)N2CCN(c3ccccc3F)CC2)cc1 (configuration not stated) | 4 | -22 | -4 | 1 | .

Screens: PubChem BioAssay, National Center for Advancing Translational Sciences (NCATS)
